One sequence from publication PMC7862700, “An all-to-all approach to the identification of sequence-specific readers for epigenetic DNA modifications on cytosine” can be followed below.

What all share (test): DAPPL (digital affinity profiling via proximity ligation, sequencing); 10 mM Tris-HCl pH 7.5, 50 mM NaCl, 1 mM DTT, 4% glycerol, room temperature, 30 min; GST-TFs on glutathione beads, 16-mer random dsDNA library, 0.1% formaldehyde crosslink after washing; high values mean tight binding
In one assay the target is T1, FEV (Homo sapiens, UniProt Q99581 1-238).
T1 sequence: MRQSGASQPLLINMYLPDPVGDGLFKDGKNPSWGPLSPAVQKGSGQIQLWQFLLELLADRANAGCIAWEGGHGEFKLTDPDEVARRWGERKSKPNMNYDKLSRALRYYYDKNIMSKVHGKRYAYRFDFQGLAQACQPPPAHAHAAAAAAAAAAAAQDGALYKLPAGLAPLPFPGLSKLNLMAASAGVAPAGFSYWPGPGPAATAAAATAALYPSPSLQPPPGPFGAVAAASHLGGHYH
To be noted: protein: recombinant; tags: N-terminal GST; dsDNA, one strand shown. An outline of the steps: (§1)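 Beads coated with glutathione captured GST-fused human transcription factors that had been expressed in yeast, and the factors were then given DNA barcodes and pooled with a tag-only sample. The pools were incubated with 200 nmole of a random double-stranded 16-mer DNA library in Tris/NaCl/DTT/glycerol buffer for 30 min at room temperature, washed, crosslinked with 0.1% formaldehyde and proximity-ligated with BsaI/T4 ligase at 37 °C for 1 h. PCR amplification and Illumina NextSeq500 sequencing came last. Binding signal is each hexamer's read frequency for a factor divided by its frequency for the tag-only sample.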

In another assay the target is ETV5 (Homo sapiens, UniProt P41161 1-510). To be noted: protein: recombinant; tags: N-terminal GST; dsDNA, one strand shown. An outline of the steps:
as §1

In a further assay the target is HSF1 (Homo sapiens, UniProt Q00613 1-529). To be noted: protein: recombinant; tags: N-terminal GST; chain copies: 3; dsDNA, one strand shown. The procedure, abridged: as §1
Chain of HSF1 (Q00613 whole entry): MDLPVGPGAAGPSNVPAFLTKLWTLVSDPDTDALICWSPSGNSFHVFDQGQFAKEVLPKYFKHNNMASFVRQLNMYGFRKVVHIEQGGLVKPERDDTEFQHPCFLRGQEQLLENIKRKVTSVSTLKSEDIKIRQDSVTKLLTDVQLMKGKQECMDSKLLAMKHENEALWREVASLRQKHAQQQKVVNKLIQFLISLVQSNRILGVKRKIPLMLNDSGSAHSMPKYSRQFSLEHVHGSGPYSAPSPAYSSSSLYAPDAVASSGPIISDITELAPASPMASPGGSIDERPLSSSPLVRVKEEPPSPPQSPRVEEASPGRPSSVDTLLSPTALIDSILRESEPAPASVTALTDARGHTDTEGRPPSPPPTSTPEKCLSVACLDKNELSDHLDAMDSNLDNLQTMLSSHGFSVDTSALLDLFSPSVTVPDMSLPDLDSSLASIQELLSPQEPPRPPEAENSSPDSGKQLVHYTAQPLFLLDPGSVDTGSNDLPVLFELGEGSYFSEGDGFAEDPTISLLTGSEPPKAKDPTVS
Another assay deals with T2, SPIC (Homo sapiens, UniProt Q8N5J4 1-248).
T2 sequence: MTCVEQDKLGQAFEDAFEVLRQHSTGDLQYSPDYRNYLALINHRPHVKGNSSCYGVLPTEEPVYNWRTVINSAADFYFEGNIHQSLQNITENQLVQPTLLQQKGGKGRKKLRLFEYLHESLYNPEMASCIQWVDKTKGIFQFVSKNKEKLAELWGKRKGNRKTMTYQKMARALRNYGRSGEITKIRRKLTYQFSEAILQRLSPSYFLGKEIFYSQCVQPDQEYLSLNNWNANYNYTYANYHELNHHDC
To be noted: protein: recombinant; tags: N-terminal GST; dsDNA, one strand shown. An outline of the steps:
as §1

The target of a further assay is ELF4 (Homo sapiens, UniProt Q99607 1-663). The conditions noted are these: protein: recombinant; tags: N-terminal GST; dsDNA, one strand shown. An outline of the steps: as §1
Chain of ELF4 (Q99607 whole entry): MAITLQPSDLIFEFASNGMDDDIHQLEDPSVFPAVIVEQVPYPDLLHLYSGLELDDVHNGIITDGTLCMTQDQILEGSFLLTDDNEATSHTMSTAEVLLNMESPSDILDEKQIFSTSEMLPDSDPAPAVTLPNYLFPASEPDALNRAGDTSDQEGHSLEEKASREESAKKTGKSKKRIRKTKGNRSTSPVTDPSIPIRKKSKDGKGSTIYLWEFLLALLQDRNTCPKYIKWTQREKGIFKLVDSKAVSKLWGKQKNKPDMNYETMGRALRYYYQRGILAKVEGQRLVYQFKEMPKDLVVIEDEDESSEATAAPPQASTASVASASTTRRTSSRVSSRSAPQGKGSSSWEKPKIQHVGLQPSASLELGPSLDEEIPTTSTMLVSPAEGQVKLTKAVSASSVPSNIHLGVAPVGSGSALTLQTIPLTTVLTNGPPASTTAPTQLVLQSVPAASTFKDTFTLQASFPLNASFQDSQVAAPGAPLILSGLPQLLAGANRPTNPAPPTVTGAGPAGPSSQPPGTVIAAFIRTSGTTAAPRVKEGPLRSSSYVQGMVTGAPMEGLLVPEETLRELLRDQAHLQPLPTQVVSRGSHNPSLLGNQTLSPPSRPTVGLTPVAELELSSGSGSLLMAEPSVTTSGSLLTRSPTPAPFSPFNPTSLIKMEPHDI
A further assay concerns the target T3, ELK4 (Homo sapiens, UniProt P28324-2 1-405).
T3 sequence: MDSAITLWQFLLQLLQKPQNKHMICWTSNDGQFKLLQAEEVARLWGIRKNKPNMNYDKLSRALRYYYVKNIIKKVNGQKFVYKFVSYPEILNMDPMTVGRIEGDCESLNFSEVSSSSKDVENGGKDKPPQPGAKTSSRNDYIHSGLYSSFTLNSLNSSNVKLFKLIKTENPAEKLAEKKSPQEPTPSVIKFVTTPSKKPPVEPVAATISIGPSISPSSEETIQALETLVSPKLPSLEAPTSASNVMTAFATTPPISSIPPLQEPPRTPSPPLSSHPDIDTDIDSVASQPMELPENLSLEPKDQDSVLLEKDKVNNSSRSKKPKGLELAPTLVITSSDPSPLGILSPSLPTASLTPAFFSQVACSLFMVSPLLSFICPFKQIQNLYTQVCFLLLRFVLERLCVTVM
To be noted: protein: recombinant; tags: N-terminal GST; dsDNA, one strand shown. An outline of the steps: as §1

In another assay the target is T4, ETV2 (Homo sapiens, UniProt O00321 1-342).
T4 sequence: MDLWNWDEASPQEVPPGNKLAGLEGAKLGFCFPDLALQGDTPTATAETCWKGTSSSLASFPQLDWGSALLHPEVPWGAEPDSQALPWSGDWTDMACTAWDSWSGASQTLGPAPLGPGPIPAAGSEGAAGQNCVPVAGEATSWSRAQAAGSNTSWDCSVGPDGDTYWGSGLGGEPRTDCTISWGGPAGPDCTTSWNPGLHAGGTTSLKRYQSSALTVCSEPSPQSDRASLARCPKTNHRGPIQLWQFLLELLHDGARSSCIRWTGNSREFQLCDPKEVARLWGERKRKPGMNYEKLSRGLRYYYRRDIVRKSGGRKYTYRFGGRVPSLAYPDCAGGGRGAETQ
To be noted: protein: recombinant; tags: N-terminal GST; dsDNA, one strand shown. An outline of the steps: as §1

Another assay addresses T5, ELF3 (Homo sapiens, UniProt P78545 1-371).
T5 sequence: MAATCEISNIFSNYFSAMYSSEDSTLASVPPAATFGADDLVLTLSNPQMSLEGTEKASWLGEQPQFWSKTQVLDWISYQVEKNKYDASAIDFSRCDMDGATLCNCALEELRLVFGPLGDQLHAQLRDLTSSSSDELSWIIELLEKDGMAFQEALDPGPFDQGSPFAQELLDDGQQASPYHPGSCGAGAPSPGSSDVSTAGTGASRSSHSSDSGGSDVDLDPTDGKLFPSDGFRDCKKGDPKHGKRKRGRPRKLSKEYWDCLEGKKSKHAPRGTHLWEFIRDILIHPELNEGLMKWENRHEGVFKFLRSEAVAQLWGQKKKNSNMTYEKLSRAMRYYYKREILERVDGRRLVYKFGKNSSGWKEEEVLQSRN
To be noted: protein: recombinant; tags: N-terminal GST; dsDNA, one strand shown. An outline of the steps:
as §1

Another assay deals with CRX (Homo sapiens, UniProt O43186 1-299). To be noted: protein: recombinant; tags: N-terminal GST; dsDNA, one strand shown. The procedure, abridged:
as §1

Another assay deals with ETV1 (Homo sapiens, UniProt P50549 1-477). To be noted: protein: recombinant; tags: N-terminal GST; dsDNA, one strand shown. The procedure, abridged: as §1
Chain of ETV1 (P50549 whole entry): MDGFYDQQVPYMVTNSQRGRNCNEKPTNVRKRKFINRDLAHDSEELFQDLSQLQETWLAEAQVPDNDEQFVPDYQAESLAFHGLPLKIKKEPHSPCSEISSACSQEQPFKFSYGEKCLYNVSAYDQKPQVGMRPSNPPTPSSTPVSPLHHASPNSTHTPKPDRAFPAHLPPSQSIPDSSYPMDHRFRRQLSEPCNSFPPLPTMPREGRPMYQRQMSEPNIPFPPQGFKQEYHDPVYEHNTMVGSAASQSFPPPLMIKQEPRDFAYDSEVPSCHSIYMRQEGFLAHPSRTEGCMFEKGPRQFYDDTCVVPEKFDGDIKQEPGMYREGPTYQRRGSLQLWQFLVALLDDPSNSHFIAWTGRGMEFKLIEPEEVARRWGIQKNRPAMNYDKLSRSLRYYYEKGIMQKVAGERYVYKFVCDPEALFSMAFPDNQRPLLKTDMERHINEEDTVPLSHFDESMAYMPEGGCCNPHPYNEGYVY
The next assay deals with T6, ERF (Homo sapiens, UniProt P50548 1-548).
T6 sequence: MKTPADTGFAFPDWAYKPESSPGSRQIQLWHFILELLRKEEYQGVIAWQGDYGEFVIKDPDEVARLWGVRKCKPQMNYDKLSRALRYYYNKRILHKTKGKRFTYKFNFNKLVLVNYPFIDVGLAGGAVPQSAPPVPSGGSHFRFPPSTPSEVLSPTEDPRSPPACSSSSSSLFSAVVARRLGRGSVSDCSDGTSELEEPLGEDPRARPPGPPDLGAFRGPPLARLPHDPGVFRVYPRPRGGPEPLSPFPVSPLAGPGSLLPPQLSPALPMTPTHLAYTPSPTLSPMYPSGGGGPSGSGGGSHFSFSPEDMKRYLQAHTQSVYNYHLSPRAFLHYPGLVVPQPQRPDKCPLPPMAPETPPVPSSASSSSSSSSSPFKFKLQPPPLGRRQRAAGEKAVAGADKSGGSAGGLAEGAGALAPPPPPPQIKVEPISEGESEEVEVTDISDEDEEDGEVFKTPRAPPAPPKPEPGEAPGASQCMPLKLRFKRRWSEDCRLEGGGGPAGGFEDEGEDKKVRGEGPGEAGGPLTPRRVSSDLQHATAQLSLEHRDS
The conditions noted are these: protein: recombinant; tags: N-terminal GST; dsDNA, one strand shown. An outline of the steps: as §1

Another assay has as its target T7, ETV3L (Homo sapiens, UniProt Q6ZN32 1-361).
T7 sequence: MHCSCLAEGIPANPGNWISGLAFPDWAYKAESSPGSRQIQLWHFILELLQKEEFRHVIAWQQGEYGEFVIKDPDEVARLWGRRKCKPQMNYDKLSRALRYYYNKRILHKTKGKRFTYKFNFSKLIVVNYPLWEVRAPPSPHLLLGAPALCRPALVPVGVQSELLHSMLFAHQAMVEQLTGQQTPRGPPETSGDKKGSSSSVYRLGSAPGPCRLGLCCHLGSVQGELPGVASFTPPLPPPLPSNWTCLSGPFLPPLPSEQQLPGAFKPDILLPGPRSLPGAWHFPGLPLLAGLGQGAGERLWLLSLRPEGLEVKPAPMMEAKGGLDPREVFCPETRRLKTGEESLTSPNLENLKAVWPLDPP
To be noted: protein: recombinant; tags: N-terminal GST; dsDNA, one strand shown. An outline of the steps: as §1

The next assay concerns the target T8, ETS2 (Homo sapiens, UniProt P15036 1-469).
T8 sequence: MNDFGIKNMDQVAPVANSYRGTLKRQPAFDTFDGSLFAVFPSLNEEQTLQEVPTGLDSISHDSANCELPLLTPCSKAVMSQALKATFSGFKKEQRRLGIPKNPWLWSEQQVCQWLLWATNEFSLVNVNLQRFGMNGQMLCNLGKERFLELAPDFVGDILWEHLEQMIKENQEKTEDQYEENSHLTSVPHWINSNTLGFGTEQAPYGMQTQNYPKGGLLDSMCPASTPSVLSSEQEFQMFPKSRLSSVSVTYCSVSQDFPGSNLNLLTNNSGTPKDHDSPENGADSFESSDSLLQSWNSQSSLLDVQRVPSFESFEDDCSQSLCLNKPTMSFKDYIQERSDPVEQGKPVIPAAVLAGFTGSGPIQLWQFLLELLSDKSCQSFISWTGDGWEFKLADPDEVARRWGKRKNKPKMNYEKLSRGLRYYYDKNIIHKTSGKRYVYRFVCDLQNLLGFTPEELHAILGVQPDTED
To be noted: protein: recombinant; tags: N-terminal GST; dsDNA, one strand shown. An outline of the steps:
as §1

A further assay has as its target T9, SPDEF (Homo sapiens, UniProt O95238 1-335).
T9 sequence: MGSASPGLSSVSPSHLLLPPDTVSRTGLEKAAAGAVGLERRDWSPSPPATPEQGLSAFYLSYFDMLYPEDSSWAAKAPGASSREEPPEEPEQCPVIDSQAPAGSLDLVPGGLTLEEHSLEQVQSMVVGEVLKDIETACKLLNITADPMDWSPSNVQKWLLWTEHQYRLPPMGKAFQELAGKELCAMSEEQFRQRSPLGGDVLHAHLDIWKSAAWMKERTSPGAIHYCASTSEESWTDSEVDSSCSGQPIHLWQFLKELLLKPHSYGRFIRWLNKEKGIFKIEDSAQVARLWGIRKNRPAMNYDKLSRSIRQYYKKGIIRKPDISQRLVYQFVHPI
To be noted: protein: recombinant; tags: N-terminal GST; dsDNA, one strand shown. The procedure, abridged: as §1

Another assay addresses T10, ETV7 (Homo sapiens, UniProt Q9Y603 1-341).
T10 sequence: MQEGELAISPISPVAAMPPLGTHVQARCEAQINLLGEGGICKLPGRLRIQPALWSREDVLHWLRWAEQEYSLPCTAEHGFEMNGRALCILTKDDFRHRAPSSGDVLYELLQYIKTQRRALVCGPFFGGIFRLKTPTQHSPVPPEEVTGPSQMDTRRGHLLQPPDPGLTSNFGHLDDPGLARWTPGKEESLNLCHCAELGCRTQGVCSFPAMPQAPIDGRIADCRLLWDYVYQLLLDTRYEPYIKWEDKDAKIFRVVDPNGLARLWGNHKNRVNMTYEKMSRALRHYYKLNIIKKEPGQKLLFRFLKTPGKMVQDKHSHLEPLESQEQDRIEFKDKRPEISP
To be noted: protein: recombinant; tags: N-terminal GST; dsDNA, one strand shown. An outline of the steps:
as §1

A further assay concerns the target T11, ELF5 (Homo sapiens, UniProt Q9UKW6-2 1-255).
T11 sequence: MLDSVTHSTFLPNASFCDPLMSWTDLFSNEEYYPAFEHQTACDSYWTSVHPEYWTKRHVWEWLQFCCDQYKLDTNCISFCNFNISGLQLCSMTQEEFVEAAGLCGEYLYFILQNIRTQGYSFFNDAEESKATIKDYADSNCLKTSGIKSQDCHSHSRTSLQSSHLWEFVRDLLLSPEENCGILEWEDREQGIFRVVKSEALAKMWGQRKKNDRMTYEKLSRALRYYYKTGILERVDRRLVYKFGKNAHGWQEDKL
The conditions noted are these: protein: recombinant; tags: N-terminal GST; dsDNA, one strand shown. The procedure, abridged: as §1

The next assay addresses T12, ETV3 (Homo sapiens, UniProt P41162-2 1-143).
T12 sequence: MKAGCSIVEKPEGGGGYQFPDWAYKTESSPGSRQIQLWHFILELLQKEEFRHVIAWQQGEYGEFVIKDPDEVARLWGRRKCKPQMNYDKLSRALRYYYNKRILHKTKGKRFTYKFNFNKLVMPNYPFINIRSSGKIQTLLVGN
The conditions noted are these: protein: recombinant; tags: N-terminal GST; dsDNA, one strand shown. The procedure, abridged: as §1

The target of another assay is ETV6 (Homo sapiens, UniProt P41212 1-452). The conditions noted are these: protein: recombinant; tags: N-terminal GST; dsDNA, one strand shown. An outline of the steps:
as §1

Chain of ETV6 (P41212 whole entry): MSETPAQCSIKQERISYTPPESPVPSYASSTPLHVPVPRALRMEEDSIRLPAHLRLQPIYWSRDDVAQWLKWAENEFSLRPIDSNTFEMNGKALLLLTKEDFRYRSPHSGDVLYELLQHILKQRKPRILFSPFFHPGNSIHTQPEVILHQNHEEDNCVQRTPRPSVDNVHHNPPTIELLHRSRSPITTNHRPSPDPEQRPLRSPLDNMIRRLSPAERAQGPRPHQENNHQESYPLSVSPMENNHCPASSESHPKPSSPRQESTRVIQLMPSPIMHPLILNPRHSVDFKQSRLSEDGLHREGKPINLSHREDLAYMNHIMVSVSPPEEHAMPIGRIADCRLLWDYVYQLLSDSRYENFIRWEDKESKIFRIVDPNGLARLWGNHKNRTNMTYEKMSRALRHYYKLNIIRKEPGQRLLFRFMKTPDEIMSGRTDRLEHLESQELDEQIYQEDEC
Chain of CRX (O43186 whole entry): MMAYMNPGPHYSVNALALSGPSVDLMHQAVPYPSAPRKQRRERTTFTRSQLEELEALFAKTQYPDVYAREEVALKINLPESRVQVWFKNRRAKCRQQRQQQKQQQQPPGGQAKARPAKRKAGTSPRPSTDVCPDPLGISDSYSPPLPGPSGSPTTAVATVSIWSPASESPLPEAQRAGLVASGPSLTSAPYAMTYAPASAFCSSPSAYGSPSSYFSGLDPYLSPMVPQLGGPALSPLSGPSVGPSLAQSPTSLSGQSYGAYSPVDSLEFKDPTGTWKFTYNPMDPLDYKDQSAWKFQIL
Chain of ETV5 (P41161 whole entry): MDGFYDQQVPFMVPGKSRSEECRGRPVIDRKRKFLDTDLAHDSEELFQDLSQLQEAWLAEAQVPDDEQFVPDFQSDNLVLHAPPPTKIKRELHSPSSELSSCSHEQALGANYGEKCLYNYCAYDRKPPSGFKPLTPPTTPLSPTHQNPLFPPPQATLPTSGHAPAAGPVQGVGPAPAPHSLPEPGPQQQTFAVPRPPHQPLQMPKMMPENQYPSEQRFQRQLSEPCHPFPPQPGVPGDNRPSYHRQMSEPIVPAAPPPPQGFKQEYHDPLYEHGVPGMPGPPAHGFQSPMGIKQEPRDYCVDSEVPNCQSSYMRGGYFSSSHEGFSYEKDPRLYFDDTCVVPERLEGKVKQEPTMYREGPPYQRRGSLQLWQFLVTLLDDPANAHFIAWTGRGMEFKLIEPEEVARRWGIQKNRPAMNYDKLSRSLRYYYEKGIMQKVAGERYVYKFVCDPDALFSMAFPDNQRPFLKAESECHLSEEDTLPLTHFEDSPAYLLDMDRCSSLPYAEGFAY

TAATGC: the binding signal is 1.17 fold enrichment (6-mer frequency, TF over GST control) in the assay with FEV; 1.16 fold enrichment (6-mer frequency, TF over GST control) with ETV5; 1.63 fold enrichment (6-mer frequency, TF over GST control) with HSF1; 1.21 fold enrichment (6-mer frequency, TF over GST control) with SPIC; 1.28 fold enrichment (6-mer frequency, TF over GST control) in the assay with ELF4; 1.23 fold enrichment (6-mer frequency, TF over GST control) in the assay with ELK4. In addition, the binding signal with ETV2 was 1.29 fold enrichment (6-mer frequency, TF over GST control); in the assay with ELF3, 1.23 fold enrichment (6-mer frequency, TF over GST control); with CRX, 2.32 fold enrichment (6-mer frequency, TF over GST control); with ETV1, 1.28 fold enrichment (6-mer frequency, TF over GST control); with ERF, 1.07 fold enrichment (6-mer frequency, TF over GST control); in the assay with ETV3L, 1.16 fold enrichment (6-mer frequency, TF over GST control). Moreover, the binding signal with ETS2 was 1.2 fold enrichment (6-mer frequency, TF over GST control); with SPDEF, 1.17 fold enrichment (6-mer frequency, TF over GST control); with ETV7 it was 1.13 fold enrichment (6-mer frequency, TF over GST control); in the assay with ELF5, 1.17 fold enrichment (6-mer frequency, TF over GST control); in the assay with ETV3 it was 1.16 fold enrichment (6-mer frequency, TF over GST control); with ETV6, 1.13 fold enrichment (6-mer frequency, TF over GST control).
